# Laboratory results from PubChem BioAssay (NCATS).
# Records with an inconclusive call do not appear. Activity calls are given as the source filed them. Calls follow the shape of the dose curve; as a rule, active = well fitted inhibition curve with a large enough effect; inconclusive = small, poorly fitted or top-dose-only effect; inactive = flat fitted curve, though single readings scatter.
# Experiment: P-glycoprotein substrates identified in KB-8-5-11 adenocarcinoma cell line, qHTS therapeutic library screen (AID 1346987); also: nearly all actives have a fitted effect of over 65% in size
# Conditions: KB-8-5-11 (P-gp overexpressing) viability, CellTiter-Glo, 72 h; series mostly up to 44.5 µM; activity change, negative = cytotoxicity: at the top concentration
# Procedure, shortened: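 KB-8-5-11, a colchicine-selected P-gp-overexpressing KB-3-1 subline, was grown without colchicine for the assay. Cells were seeded at 500 cells/well, dosed in concentration-response and incubated 72 h at 37 degree C, 5% CO2. Viability was read by CellTiter-Glo luminescence.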
# % is scaled to controls: 0 for no effect and ±100 for the full control effect.
SMILES,outcome,"activity change, negative = cytotoxicity"
C=C[C@@H]1[C@H](O[C@@H]2O[C@H](CO)[C@@H](O)[C@H](O)[C@H]2O)OC=C(C(=O)O)[C@H]1CCOC(=O)/C=C/c1ccc(O)c(O)c1,inactive [at 17.3 µM],
O=C(c1ccc2nccnc2c1)N1CCCCC1,inactive,
C=C[C@H]1[C@H](O[C@@H]2O[C@H](CO)[C@@H](O)[C@H](O)[C@H]2O)OC=C(C(=O)OC)[C@H]1CCOC(=O)c1cc(O)c(O)c(O)c1,,0.853% [at 17.3 µM] (inactive)
O=C(O)/C=C/c1ccc(O)c(O[C@@H]2O[C@H](CO)[C@@H](O)[C@H](O)[C@H]2O)c1,,5.91% (inactive)
CC1(C)CC[C@]2(C(=O)O[C@@H]3O[C@H](CO)[C@@H](O)[C@H](O)[C@H]3O)CC[C@]3(C)C(=CCC4[C@@]5(C)C[C@@H](O)[C@H](O)[C@](C)(C=O)C5CC[C@]43C)[C@@H]2[C@@H]1O (stereo partly specified),inactive [at 17.3 µM],
O=C(CN1C(=O)C2(CCCC2)NCC1c1cc(F)cc(F)c1)Nc1ccc2c(c1)CC1(C2)C(=O)Nc2ncccc21 (stereo unspecified),,-0.283% (inactive)
